# According to PubChem BioAssay AID798 (PCMD, 2007):
# Screen size: about 220,000 compounds; about 300 (0.14%) were called active. The sample as a whole holds a higher share of actives than the screen did. Unmarked numbers belong to inactive results.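 The calls were made as follows: active = inhibition of at least 40%; inactive = inhibition below 40%.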
# Molecular target: Coagulation factor XI (Homo sapiens) (UniProt P03951)
# Assay: factor XIa enzyme inhibition, large library – biochemical, 1536-well, primary screen (AID 798);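 also: fluorescence of freed AMC excited at 355 nm; 0% = enzyme without compound and 100% = no enzyme blank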
# Conditions: purified FXIa, Boc-Glu-Ala-Arg-AMC fluorogenic substrate; at 5 µM; active compounds read high
# Coagulation factor XI (Homo sapiens), sequence (P03951 19-387 limits assumed): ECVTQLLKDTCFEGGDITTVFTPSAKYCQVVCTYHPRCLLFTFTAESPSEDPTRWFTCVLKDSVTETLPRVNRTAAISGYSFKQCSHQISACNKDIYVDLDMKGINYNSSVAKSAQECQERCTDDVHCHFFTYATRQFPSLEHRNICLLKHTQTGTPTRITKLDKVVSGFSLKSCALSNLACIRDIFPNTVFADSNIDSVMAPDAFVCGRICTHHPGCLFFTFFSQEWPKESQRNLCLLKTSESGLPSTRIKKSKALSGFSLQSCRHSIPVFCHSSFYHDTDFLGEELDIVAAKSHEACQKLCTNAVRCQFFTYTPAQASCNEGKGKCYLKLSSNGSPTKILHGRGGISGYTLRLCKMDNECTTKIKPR
# Coagulation factor XI (Homo sapiens), sequence (P03951 388-625 limits assumed): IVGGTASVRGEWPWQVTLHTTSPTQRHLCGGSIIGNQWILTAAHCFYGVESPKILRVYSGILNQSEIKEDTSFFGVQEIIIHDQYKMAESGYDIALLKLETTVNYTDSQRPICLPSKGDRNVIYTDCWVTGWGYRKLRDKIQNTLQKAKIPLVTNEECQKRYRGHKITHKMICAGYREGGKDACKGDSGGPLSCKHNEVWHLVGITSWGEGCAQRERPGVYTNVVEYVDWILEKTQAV
row,SMILES,inhibition
1,O=C(CCS(=O)(=O)Cc1ccccc1)Nc1ccc2c(c1)OCCO2,-6.9%
2,CC1=C(C(=O)N(C)C)C(c2ccccc2OC(F)F)NC(=O)N1 (stereo unspecified),0.62%
3,COCCNC(=S)N1CCC(NC(=O)C23CC4CC(CC(C4)C2)C3)CC1,-6.69%
4,C/C(Cc1ccccc1)=N\NC(=O)CNC(=O)c1ccc2c(c1)OCCO2,-2.1%
5,CC(C)C(NC(=O)C1CCC(C(C)(C)C)CC1)C(=O)NCCCN1CCCCC1 (stereo unspecified),-3.84%
6,NC(=O)Cn1nc([N+](=O)[O-])nc1Oc1ccc(Br)cc1,0.41%
7,C[C@H](NC(=O)c1nc[nH]c1C(=O)N[C@@H](C)C(=O)OC(C)(C)C)C(=O)OC(C)(C)C,1.92%
8,COc1ccccc1-c1nnc(NC(=O)c2ccc3ncsc3c2)o1,10.2%
9,O=C(COC(=O)C12CC3CC(CC(O)(C3)C1)C2)NC12CC3CC(CC(C3)C1)C2,-0.93%
10,C/C(=N/O)c1ccc(N2C(=O)C3C4C=CC(C3C2=O)C2C3C(=O)N(c5ccc(/C(C)=N/O)cc5)C(=O)C3C42)cc1 (stereo unspecified),-1.59%
11,CCOc1ccc(Oc2nc(C)cc(OC)n2)nn1,4.79%
12,Cc1ccc(NC(=O)C2CCCN(S(=O)(=O)c3c(C)noc3C)C2)c(C)c1 (stereo unspecified),-3.38%
13,CC(C)C(O)C1CCN(Cc2nc(Cc3ccccc3Cl)no2)CC1 (stereo unspecified),-1.58%
14,COc1ccccc1NC(=O)c1cc(Cl)nc2ccccc12,-7.34%
15,COc1ccccc1OCC(=O)OCn1c(SC)nnc(C)c1=O,5.82%
16,O=C(Nc1ccc(Cl)cc1)Nc1ccc(C(=O)N2CCOCC2)cc1,4.9%
17,COc1cc2[nH]c(=O)n(Cc3ccc(C(=O)NC4CCN(Cc5ccccc5)CC4)cc3)c(=O)c2cc1OC,-5.4%
18,COc1ccc(C(=O)N/N=c2\oc3ccccc3cc2C(N)=O)cc1,8.97%
19,COc1ccc(CN(Cc2ccc(OC)cc2)C(=O)c2cccs2)cc1,54.2% (active)
20,CCOc1cc(CN2CCN(C(=O)CC(C)C)CC2)ccc1OC,-13.4%
21,CC(=O)NC1(c2ccc(F)cc2)CCN(C(=O)c2c(F)cccc2F)CC1,-6.45%
22,COc1ccc(CCNC(=O)CSc2nc(-c3ccc(OC)c(OC)c3)ccc2C#N)cc1,-0.12%
23,Cc1cc(NC(=O)c2cccc(N3C(=O)CCC3=O)c2)no1,7.9%

row,SMILES,inhibition
1,O=C(Cc1ccc(F)cc1)N1CCN=C1SCc1cccc([N+](=O)[O-])c1,-3.4%
2,COCCN(CCOC)c1nc(N)c2c(N)nc3c(c2c1C#N)CC(=O)N3Cc1ccc(Cl)cc1,-10.3%
3,CCOc1cc(CO)ccc1OCC(=O)N1CCCCC1,40.9% (active)
4,CCCCOc1ccc(C(=O)N/C(=C/C=C/c2ccccc2)C(=O)N2CCOCC2)cc1,5.26%
5,CCCCCCCCn1c2c(c(=N)c3c1CCC3)CCCC2,1.52%
6,CCOC(=O)COc1cc(OCC(=O)OCC)c2c(=O)cc(-c3ccccc3)oc2c1,-3.59%
7,Cn1c(SCC(=O)N2CCOCC2)nnc1-c1ccc2ncccc2c1,4.39%
8,CC(C)(C)CC(C)(C)NCC(O)COCCOc1ccc(Br)cc1 (stereo unspecified),1.54%
9,Cc1nnc(NCCO)c2ccccc12,6.13%
10,O=C(CNCc1ccc(F)cc1)Nc1ccccc1-c1ccccc1,5.85%
11,COc1ccccc1CN(C)c1nnnn1-c1ccccc1,-0.22%
12,CN(C)C(=S)Nc1ccc(Br)cc1Cl,1.74%
13,CN(CC(=O)Nc1ccc(F)cc1)CC(=O)Nc1ccc(Cl)c(S(=O)(=O)N2CCOCC2)c1,0.07%
14,Cn1cnc(S(=O)(=O)Nc2ccc3c(c2)OCCO3)c1,3.26%
15,COc1ccc(CN2C(=O)CC(Cc3ccc(C)cc3)C2=O)cc1OC (stereo unspecified),16.3%
16,CC(=O)NCC(=O)N1CCCC(C(=O)c2ccc3c4c(cccc24)CC3)C1 (stereo unspecified),-4.06%
17,C=CCNC(=O)c1ccc2c3n(nc2c1)-c1ccc(C)cc1CO3,0.43%
18,CCc1nc(C)cn1S(=O)(=O)c1cc([N+](=O)[O-])ccc1Cl,-5.64%
19,Cc1cccc(Cn2cnc3c(N)c(C)c(C)cc32)c1,-1.66%
20,O=C(O)CCN=C1CCc2ccccc2N1,-7.58%
21,Cc1cccc2cc(CN(C(=O)c3cccs3)c3ccccc3)c(=O)[nH]c12,-1.12%
22,O=C(Nc1ccc(Cl)cc1)Nc1ccc(Oc2cccnc2)nc1,-6.3%
23,O=C(CSc1ncn[nH]1)Nc1nc(-c2cccc([N+](=O)[O-])c2)cs1,-0.78%

row,SMILES,inhibition
1,Cc1ccc(NC(=O)NC(=O)CSc2nnc(-c3ccc(OC(F)F)cc3)n2N)c(C)c1,3.67%
2,C[N+]1(CC(O)COc2ccccc2)CCN(C(=O)c2ccc([N+](=O)[O-])cc2)CC1 (stereo unspecified),0.51%
3,CN1CCCN(C(=O)C2CCCCC2)CC1,-3.43%
4,COc1ccc(OCC(=O)N2CCN(C(=O)c3cccs3)CC2)cc1,-3.87%
5,Cc1noc(C)c1S(=O)(=O)N1CCCC(C(=O)Nc2nccs2)C1 (stereo unspecified),1.07%
6,Cc1c(NC(=O)C(=O)N/N=C/c2cccs2)c(=O)n(-c2ccccc2)n1C,-2.28%
7,Cc1ccc(C(=O)COC(=O)c2cccc(N3C(=O)c4c(C)nc5ccccc5c4C3=O)c2)cc1C,8.56%
8,Cc1cc(C(=O)CSc2nc(N)cc(=O)[nH]2)c(C)n1Cc1ccco1,-4.8%
9,CC(C)OP(=O)(OC(C)C)C(Nc1ccccc1)c1cccc([N+](=O)[O-])c1 (stereo unspecified),2.9%
10,C=CC(COCc1ccccc1)N(Cc1ccccc1)S(=O)(=O)c1ccccc1Br (stereo unspecified),-5.35%
11,CCOc1ccc(S(=O)(=O)Nc2nccs2)cc1,0.82%
12,CCOC(=O)c1nn(-c2ccccc2F)c2nc(Nc3ccccc3)cc(=O)n12,-3.73%
13,COc1ccc(OC)c(C(=O)c2ccc(C(=O)N3CCN(Cc4csc(C)n4)CC3)cc2)c1,1.41%
14,COc1ccc(OCc2n[nH]c(=S)n2N)cc1,-0.79%
15,O=C(CC(NC(=O)c1ccccc1)c1ccccc1)Nc1ccc(F)c(F)c1 (stereo unspecified),-2.03%
16,COC(=O)Cc1[nH]n(-c2nc3ccccc3s2)c(=O)c1C(C)=Nc1ccc(OC)cc1,2.75%
17,CC(NC(=S)Nc1ccccc1)C1COc2ccccc2O1 (stereo unspecified),3.5%
18,CC1=NN(/C(=N\c2nnc(C)s2)Nc2ccccc2)[C@H](c2ccc(C)cc2)S1,0.56%
19,Cc1cccc(Oc2c([N+](=O)[O-])c(=O)n(C)c3ccccc23)c1,-4.16%
20,CN(c1ccccn1)c1ncnc2[nH]ncc12,-2.65%
21,COc1cccc(N2C(=O)CC(N3CCc4ccccc4C3)C2=O)c1 (stereo unspecified),-2.99%
22,CN1CCc2ccccc2C1Cc1ccccc1NC(=O)c1sc2ccccc2c1Cl (stereo unspecified),2.33%
23,Cc1nc(N2CCOCC2)sc1C(=O)NN,-11.6%

row,SMILES,inhibition
1,COc1cc(/C=C2/C(=O)ON=C2C)ccc1OCc1cccc(F)c1,-3.35%
2,C/C=C(/C)C(=O)O[C@@H]1c2cc3c(c4c2[C@@]2(CO4)C(=O)C(OC)=C(OC)C=C2C[C@@H](C)[C@H]1C)OCO3,0.96%
3,O=c1[nH]c(CN2CCOCC2)nc2scc(-c3ccccc3)c12,-11.5%
4,O=c1nc(N/N=C/c2ccco2)cn[nH]1,-0.64%
5,Oc1ccc2ccccc2c1N=Nc1nccs1,1.08%
6,COc1ccc(SC[C@H](Cc2ccccc2)N2CCN(CCc3ccccc3)CCC2=O)cc1,0.67%
7,Cc1ccc(OC(=O)CCC(=O)Nc2ccc(Br)cc2)cc1,-1.21%
8,FC(F)(F)c1cccc(-c2nc(COc3ccc(Cl)cc3Cl)no2)c1,2.41%
9,COc1cc(-c2nnn(CC(=O)NCc3ccccc3)n2)cc(OC)c1OC,3%
10,CC(C)(C)NC(=O)CSC(=Nc1ccccc1F)NC#N,7.8%
11,C/C(Cc1ccccc1)=N\NC(=O)CNC(=O)c1cccc(Br)c1,9.13%
12,CCOC(=O)c1ccccc1NC(=S)N1CCC(C(N)=O)CC1,-1.65%
13,COC(=O)c1ccc(/C=N\n2c(C)nnc2C)cc1,-10.4%
14,Cc1cc(-c2csc(N)n2)c(C)n1-c1ccccc1,2.06%
15,Cc1cccc2c1N(CCOc1ccccc1)C(=O)C2=O,1.94%
16,Cc1ccccc1C(=O)Nc1ccc(N2CCCCCC2)cc1,-3.76%
17,CC12CN3CCN(CC(C3)/C1=N\NC(=O)c1ccccc1N)C2,-0.67%
18,COCCNC(=O)C(c1ccc(O)cc1)N(C(=O)CCC(=O)Nc1nccs1)c1ccc(C)cc1 (stereo unspecified),1.25%
19,C=CCN(C(=O)Nc1ccc2c(c1)nc(C)n2C)c1ccccc1,26.2%
20,CCc1ccc(Oc2coc3cc(OC(=O)c4cc5ccccc5oc4=O)ccc3c2=O)cc1,-3.61%
21,Cc1cnc(NC(=O)c2ccccn2)s1,-1.62%
22,Cc1nc2cc(NC(=O)Nc3cccc(F)c3)ccc2n1C,43.8% (active)
